Source: the supplement of paper PMC11417369
± gives the standard deviation of the averaged measurements. The full ranking holds about 25,000 sequences; the median of “ln(normalized median fluorescence intensity)” is about 7.9, and the highest 2% start at about 11. The sample as a whole holds a higher share of the highest values than the screen did.

System: PfAP2-I AP2 domain 3 (GST-tagged)
Experiment: gcPBM binding intensity (ln(normalized median fluorescence intensity)); higher = stronger DNA binding
Summary of the method: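 DNA-binding domains from P. falciparum, fused to GST and produced in E. coli, were put on an Agilent 4 × 180k double-stranded probe array for 1 h in 1× PBS holding 1% milk, 0.2 mg/ml BSA, 0.5% salmon testes DNA and 0.03% Triton X-100. Probes were primer-extended, 36 bp long and drawn from intergenic genomic regions, with negative controls included. After Alexa488 anti-GST antibody detection and a 488 nm scan, binding intensity was set as the highest Masliner-normalised natural-log median intensity across replicate spots of either probe orientation.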

Row | Sequence | gcPBM binding intensity (ln)
1 | CTTATATTAATTATTACACACATATTTATAAATGCA [CACACA_site6501] | 8.07 ± 0.47
2 | AAAATAAAATTAGTTGCATGCAACTTAAACAGAAAT [TGCATGCA_site860] | 8.14 ± 0.63
3 | AAATATAATATATGCACACATACATACATATATATA [CACACA_site104] | 9.41 ± 0.3
4 | AAAAAATTAACGAGTGCACACATATTTAGATAAAAT [CACACA_site8958] | 9.86 ± 0.18
5 | TATCATATATGAAGGTGTACGATTTATTATATAAAT [XGTACX_site7010] | 7.87 ± 0.54
6 | ATATTATTATATATAGTGCATATTATTATTTTTATT | 10.2 ± 0.42
7 | TAGACAAAATATAATGCACACTATTATTTTTATTTA [CACACA_site5508] | 11 ± 0.73
8 | ACAAAAATAAGCAAATGTACATATGTATAATATATT [XGTACX_site2492] | 7.77 ± 0.58
9 | TAAATTATATTATGCACACTTAAAAATATATTTAAC [CACACA_site3512] | 10.4 ± 0.49
10 | TTTTTTTTTAATTATGCATGTAAATTATATATTATA [TGCATGCA_site335] | 8.55 ± 1.1
11 | TTATAATTTTAATGTGCACACAATTAAAATATTATA [CACACA_site5172] | 10.79 ± 0.085
12 | ATATATATATATTTTACACACAATGGAGAAAAAAAT [CACACA_site644] | 9.01 ± 0.092
13 | TAAATTAAAAAAAAAAACAAAAAAAAAGCAACAAAA [CACACA_negctrl_site1318] | 7.67 ± 0.57
14 | AATATATATAAAAAAGTGCATTAGGATAACCATATA [GTGCAC_site9590] | 11.2 ± 0.57
15 | TGTGTATTTATAAATACACACCAAATGTTAATATAT [CACACA_site6904] | 8.03 ± 0.47
16 | TATCATCTTAATATCGTGCACATTTATAGAACGAAA [GTGCAC_site9992] | 11 ± 0.12
17 | TGTCCAATTTTTTATCGTACATAATATATAAATAAA [XGTACX_site1705] | 8.01 ± 0.33
18 | CATATATATTTTATATGTACATATATATTTTATATA [XGTACX_site8665] | 7.59 ± 0.15
19 | TAATTAAAATTAAGAAGTACATTTTACTTTTAATGC [XGTACX_site5120] | 7.61 ± 0.63
20 | AATATAATATAATGCACACATAAAAAAAAAATCAAA [CACACA_site122] | 11.2 ± 1
21 | AGGAGGATGCATATGGCACACATTATGAAACTGTCG [CACACA_site299] | 9.11 ± 1
22 | ACTTATATTATAAATTGTACAAATATTATATTTGGT [XGTACX_site1424] | 7.76 ± 0.54
23 | TAAATCATTTATTAAGTGCAATATTCTTTTTGAGAT | 10.3 ± 0.28
24 | AATATTTTAATGCACACACACAAAAAAAAAAAAAAA [CACACA_site7374] | 11.5 ± 0.73

Row | Sequence | gcPBM binding intensity (ln)
25 | ACAAAGTAAAATAATGCATGTAGGTATACATAATTA [TGCATGCA_site607] | 7.71 ± 0.81
26 | TTTTTAACGTATAAGGTGCACTGTATATGGTACTCA | 11 ± 0.33
27 | CCTTTCCTTTTATAAGTGCATATAACAAATGTATAC [GTGCAC_site9872] | 10 ± 0.11
28 | AGCTACAAAAATTAATATATATATGTATAGTTATAC [TGCATGCA_negctrl_site531] | 7.38 ± 0.59
29 | TTATATAATTTAATAGTGCAATTATATTAATTTTTC | 9.82 ± 0.42
30 | TGTATATGGTTTGTGCAAAAATTTATTAATGTGTAA [TGCATGCA_negctrl_site374] | 8.8 ± 0.35
31 | TATATATAATATTATACACACATATCTGCATAATAT [CACACA_site4202] | 8.13 ± 0.49
32 | TAAATTTAGAAACACACACACATATATATATATATA [CACACA_site847] | 9.36 ± 0.38
33 | TATATTGCAAAAAGTACACACATAAATAAATACATA [CACACA_site6589] | 8.2 ± 0.24
34 | TACCTTTTTTGTTTTATGCACACCATATAACCAAGG [CACACA_site30] | 10.3 ± 0.33
35 | TATATATATATCAAGTGTACTTGTGTTTGTAATATT [XGTACX_site8854] | 9.165 ± 0.049
36 | TATGTATATATTTGTGCACACCAAAGTTTGATTTTA [CACACA_site1861] | 10.71 ± 0.014
37 | AAGGGTTATAAAAATTGTACTTTTTTTATTTTTTTT [XGTACX_site1313] | 7.72 ± 0.56
38 | AAAAAATTTTGAAATTGTACATATATAAAAAATATA [XGTACX_site2629] | 7.59 ± 0.29
39 | AAATTTATATAATATTGTACATTAAAAATTATATAT [XGTACX_site8009] | 7.73 ± 0.3
40 | ATCAAAAATATAAAAAATATAAACAATTTATTATCA [CACACA_negctrl_site768] | 7.32 ± 0.47
41 | ATTTTTTCTAATGGGTGTACTGAAACGTATTTTATT [XGTACX_site6573] | 8.16 ± 0.58
42 | AAAAAAAAAATATATTGTACAATATTGTAGCTATAT [XGTACX_site7180] | 7.67 ± 0.49
43 | ATAATTATTAATATAGTGCATTGGCATAATAATATA [GTGCAC_site9810] | 9.89 ± 0.2
44 | ACTTATTGTGGTTTTGCATGTAGCATTTTTACATAC [TGCATGCA_site247] | 8.62 ± 0.91
45 | AAATCGTAATATATTTGTACTTATTTGAAAAATCCA [XGTACX_site8141] | 7.76 ± 0.33
46 | TGTGCACGCATATACACACACAAATACAATGATAAA [CACACA_site6656] | 8.92 ± 0.11
47 | AATATAATATAATGCACACATAAAAAAAAAAAAAAA [CACACA_site304] | 11.1 ± 0.87
48 | ACGTGTATTTATTTAGTGCACTTTATATTTTTTCTT [GTGCAC_site9426] | 11.5 ± 0.28

Row | Sequence | gcPBM binding intensity (ln)
49 | AAAAAAAAAAAAAAAACACACATAAATAGCTCAAAT [CACACA_site3973] | 8.78 ± 0.49
50 | ATATGATCATAAAACACACACACAAAAAAAAAAAAA [CACACA_site1806] | 7.95 ± 0.75
51 | TTGTATGCTTCCCGACTACATTATGCCATAAATGTA [TGCATGCA_negctrl_site136] | 7.92 ± 0.49
52 | TGTGTATATAAATAATGTACATATATATTTTTTTAT [XGTACX_site7341] | 7.79 ± 0.22
53 | TATTTATAAATATGTGTGCACAATTTATTTTATAAT | 11 ± 0.26
54 | GGGAATATAAGTACACGATAATATGTGATAAGGTCT [CACACA_negctrl_site1502] | 8.28 ± 0.86
55 | TCTTTCTCTCTTCAAAGTACATATAATATATACTTC [XGTACX_site7982] | 7.88 ± 0.52
56 | TAATTATAATAATAACGTACATATATAAAATGGTGA [XGTACX_site8434] | 8.04 ± 0.34
57 | TATGCAATAAAATATACACACAATATACTTATATAT [CACACA_site7691] | 7.87 ± 0.4
58 | TATTACATACATATCTGTACATATATTAATGCACAA [XGTACX_site3315] | 11.6 ± 1
59 | TAATATATAACGTGCACACACACATTTACGTATGAA [CACACA_site1832] | 10.86 ± 0.064
60 | TTTTGATATAAATATTAGATTAATAAATAAAAAAAT [CACACA_negctrl_site1635] | 7.8 ± 0.39
61 | AATATAATTATATGTGGTACAGAAATAATATAAAAT [XGTACX_site2366] | 8.22 ± 0.52
62 | ACACGTTTATATAAAAAATTAAAATTTTTCTTATTT [CACACA_negctrl_site1523] | 7.95 ± 0.32
63 | TGGAAACAATGACACACACACAAAAAAAAAAAAAAA [CACACA_site7494] | 7.97 ± 0.56
64 | ACAGAATATTTAATTCAACACACATACATATTTATT [CACACA_site8734] | 7.61 ± 0.52
65 | ATATGAAACATGAAGGTGCATAATGTGTATATTTAT | 11.3 ± 0.69
66 | TTATATAAAGAATGTACACACAGAAATGCACAGACA [CACACA_site5288] | 9.43 ± 0.29
67 | TGTGAAAATTATGGGGCATGCAATACTTTAAAAATA [TGCATGCA_site653] | 7.98 ± 0.72
68 | AAAGATGGAGTGATATGTACTGATATATTATTATAT [XGTACX_site6500] | 7.62 ± 0.67
69 | GTATATATTAAAAAAAAAAAAAAAAAATTAAAATTA [CACACA_negctrl_site572] | 7.14 ± 0.33
70 | TATACAACTTTATGAAGTACAAAAAGTTCTATATAT [XGTACX_site3866] | 7.52 ± 0.44
71 | TGGTATATTATTTTTTGTACACATAAATGAAACATT [XGTACX_site5345] | 8.04 ± 0.22
72 | ACAAATCTAAGATAGTGTACATTTATATATATATAT [XGTACX_site8740] | 9.4 ± 0.24

Row | Sequence | gcPBM binding intensity (ln)
73 | CATCAAGTGAATTGTTGTACTTTACATTGTTTTTAT [XGTACX_site7261] | 7.89 ± 0.69
74 | AAATATTATTGACGATGTACTTCTATTCATAAGTAT [XGTACX_site3964] | 7.55 ± 0.5
75 | GAAAAAATTTTATGGTGTACTTTATTTATTTATATA [XGTACX_site6323] | 8.06 ± 0.28
76 | TTCATATTATAGTGCACACAAAAATATATATATGGT [CACACA_site2855] | 11.3 ± 0.43
77 | AAATATTACATTTGTTAAATAATATGTTATACATAA [XGTACX_negctrl_site484] | 7.32 ± 0.54
78 | AGTAGGCATATTGGTTGTACAAAAAAATTATGCACC [XGTACX_site8925] | 11.2 ± 0.61
79 | TATAAAAATATTTCTACACACATTAATATATATATA [CACACA_site1150] | 8.97 ± 0.042
80 | ATCATTTTTAATAAATGTACAAGTTTTAAAAAAAAA [XGTACX_site7340] | 7.7 ± 0.6
81 | TGTTTTTTTATTTTCACACATAATCCAATTATACAT [CACACA_site6070] | 8.22 ± 0.55
82 | TAATGGATTATACGTGCACACATATATACAAATAAA [CACACA_site8116] | 10.97 ± 0.035
83 | TCCTTTATTTTTAAAGTGCATATACATGTACATTAT [GTGCAC_site9445] | 9.675 ± 0.078
84 | TATATATCAATATGCACACACAAGAAGTAATTATAA [CACACA_site7487] | 8.96 ± 0.22
85 | TTTATTTTAACTTGTTCACACATTTGAATAAATAAA [CACACA_site5064] | 7.71 ± 0.33
86 | ACTTTTATTCGCTTACGTACATATATTATATATTAT [XGTACX_site4459] | 8.75 ± 0.55
87 | ATTTATATAAAGAATGTACACACAGAAATGCACCCA [CACACA_site8715] | 11 ± 0.83
88 | CATTAATTTAATAAATGTACATAAAATATATATTAT [XGTACX_site8085] | 7.89 ± 0.36
89 | TATATATATTAAAAAGTGCATTATTCATATTATATA [GTGCAC_site9400] | 11.1 ± 0.73
90 | AATAAAAATAATATAGTGCATAATATAAGGAAAAAA | 11.1 ± 0.49
91 | TAAATTAATACCTATGCACACATTTTTTTTTTTAAA [CACACA_site1238] | 8.32 ± 0.47
92 | AAGTATTTTTTTACATGTACATATATATATATATAT [XGTACX_site5065] | 9.4 ± 0.56
93 | CTATATTTTTAAAAATGTACTTTATAATAAAATACT [XGTACX_site3593] | 7.83 ± 0.32
94 | TAATAATATAAATATGCACACAAATTATTACCCAAA [CACACA_site8805] | 8.97 ± 0.47
95 | AAAATAAAATAAAAGTGTACGTTTTAAGAACATTGA [XGTACX_site2382] | 7.76 ± 0.48
